In PubChem BioAssay AID2148 (The Scripps Research Institute Molecular Screening Center, 2009):
The campaign covered roughly 2,400 compounds. About 1,500 (62%) were called active. Cut-off read from the data, not from the text of the source: active = inhibition above about 22%; inactive = the rest. The set was probably picked from earlier hits. Only a selection was taken, and actives are over-represented in it overall.

Biological target: Melanin-concentrating hormone receptor 1 (Homo sapiens) (UniProt Q99705)
Assay: antagonism of human MCHR1 receptor – cell-based, fluorescence, counter-screen for GPR7 antagonist project (AID 2148);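 note: 0% = vehicle with agonist and 100% = vehicle without agonist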
Settings: MCHR1-expressing cells, fluorescence antagonist assay; at 4.4 µM; hits give high values

Row | Compound | inhibition
1 | CCOC(=O)C1(Cc2ccc(Cl)cc2)CCN(C(C)CCn2cccn2)CC1 (stereo not drawn) | 26% (active)
2 | CCOc1ccc(-c2cc(C)[n+](CCN(CC)CC)c(-c3ccc(OCC)cc3)c2)cc1 | 46.5% (active)
3 | COc1ccc(Br)cc1CNCCc1cccc(Cl)c1 | 44.1% (active)
